Results reported in the supplement of paper PMC7801607.

Tests used:
[1] = test system: CHO; assay: % viability of CHO cells (MTT); higher = less toxic; conditions: 48 h
Procedure, shortened: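 CHO cells seeded at 10^6 cells/well were exposed to compound at 2 or 20 µM for 48 h. Survival, as percent of untreated cells, was measured with the colorimetric tetrazolium (MTT) assay.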

[2] = test system: HepG2-A16-CD81; assay: % inhibition of HepG2 viability (CellTiter-Glo); higher = more toxic; conditions: 5 µM
[3] = test system: Plasmodium falciparum NF54 stage IV/V gametocytes; assay: % inhibition of gametocyte viability (PrestoBlue); higher = more inhibition; conditions: 48 h
Procedure, shortened: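 Compound was tested at 1 or 5 µM against Stage IV/V NF54 gametocytes plated at 100 µL/well (2% gametocytaemia, 5% haematocrit). After 48 h of stationary, hypoxic incubation at 37 °C, 10 µL PrestoBlue was added for 2 h before reading 612 nm fluorescence from 70 µL of transferred supernatant. Gametocyte viability inhibition, as a percentage, was scaled against vehicle and kill controls from a single run.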

[4] = test system: Plasmodium falciparum NF54 asexual blood stage; assay: % inhibition of asexual blood stage proliferation (pLDH); higher = more inhibition; conditions: 72 h
Procedure, shortened: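 In 96-well plates, compound at 2 or 20 µM was added to Plasmodium falciparum NF54 ring-stage cultures (1% haematocrit, 2% parasitaemia). Plates were incubated for 72 h at 37 °C in 4% CO2, 3% O2 and 93% N2, and survival was then read at 620 nm using the parasite lactate dehydrogenase assay. Inhibition of asexual proliferation, expressed as a percentage, was normalised to controls.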

[5] = test system: Plasmodium falciparum NF54 stage IV/V gametocytes; assay: % inhibition of gametocyte viability (ATP bioluminescence); higher = more inhibition; conditions: 24 h
Procedure, shortened: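 Density gradients were used to enrich stage IV/V NF54 gametocytes, which were then seeded into 96-well plates at 30,000 per well with compound at 1 or 5 µM. The plates were incubated at 37 °C for 24 h, and ATP was measured with the Promega BacTiter Glo bioluminescence system. Percent inhibition of gametocyte viability was normalised to the plate controls from a single run.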

[6] = test system: Plasmodium falciparum NF54 stage IV/V gametocytes; assay: % inhibition of gametocyte viability (luciferase reporter); higher = more inhibition; conditions: 48 h
Procedure, shortened: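 Luminescence from 30 µL lysate combined with 30 µL Promega luciferin substrate was recorded on a GloMax-Multi+ reader using 10 s integration. The lysate came from stage IV/V NF54-Pfs16-GFP-Luc gametocytes (2% gametocytaemia, 2% haematocrit) held with compound at 1 or 5 µM for 48 h at 37 °C under stationary, hypoxic conditions. Percent inhibition was normalised against controls run once.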

[7] = test system: Plasmodium berghei ANKA liver stage in HepG2-A16-CD81; assay: % inhibition of liver stage parasite viability (luciferase); higher = more inhibition; conditions: 5 µM; 48 h
Procedure: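 Single-concentration screen of the MMV Pandemic Response Box. P. falciparum NF54 asexual blood stages: pLDH assay, 72 h at 37 °C, 2 and 20 µM, n=2. Stage IV/V gametocytes (NF54): luciferase reporter (NF54-Pfs16-GFP-Luc, 48 h), ATP bioluminescence (24 h) and PrestoBlue (48 h) at 1 and 5 µM, n=1. P. berghei liver stage (luciferase in HepG2-A16-CD81, 48 h post infection) at 5 µM, n=4. All normalised to DMSO and kill controls as % inhibition.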
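Throughout, for % inhibition of HepG2 viability (CellTiter-Glo): HepG2-A16-CD81 hepatoma cells plated as in the liver-stage assay but without sporozoites, with DMSO wells as negative and 25 µM puromycin as positive control.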

Row | Compound | % viability of CHO cells ([1]; 2 µM) [%] | % viability of CHO cells ([1]; 20 µM) [%] | % inhibition of HepG2 viability [2] [%] | % inhibition of gametocyte viability ([3]; 1 µM) [%] | % inhibition of gametocyte viability ([3]; 5 µM) [%] | % inhibition of asexual blood stage proliferation ([4]; 2 µM) [%] | % inhibition of asexual blood stage proliferation ([4]; 20 µM) [%] | % inhibition of gametocyte viability ([5]; 1 µM) [%] | % inhibition of gametocyte viability ([5]; 5 µM) [%] | % inhibition of gametocyte viability ([6]; 1 µM) [%] | % inhibition of gametocyte viability ([6]; 5 µM) [%] | % inhibition of liver stage parasite viability [7] [%]
1 | COc1cc(NCc2ccc3nc(N)nc(N)c3c2C)cc(OC)c1OC | 109 | 47.7 | 17.2 | < 0 | < 0 | 40.8 | 88.6 | < 0 | < 0 | < 0 | < 0 | 
2 | CCCCc1ccc(-c2nc(C)c(C(=O)OC)s2)cc1 | 113 | 102 | 0.116 | 5.41 | 22.1 | 36.8 | 59.2 | < 0 | < 0 | < 0 | < 0 | 
3 | O=S(=O)(Nc1ccc(-n2cccc2)cc1)c1ccc(Cl)c(Cl)c1 | 95 | 90.4 | -0.822 | < 0 | < 0 | 6.75 | 24 | < 0 | < 0 | < 0 | < 0 | 
4 | CC(C)Oc1ccc(-n2cnc3cc(/C=C\c4ccc(C(C)(C)O)cc4)ccc32)cc1 | 113 | 115 | 5.08 | 30.8 | 32.2 | 25.6 | 54.7 | < 0 | < 0 | < 0 | < 0 | 
5 | CC1(C)[C@H](C(=O)O)N2C(=O)C[C@H]2S1(=O)=O |  |  |  | < 0 | < 0 | 11.2 | 34.3 | < 0 | < 0 | < 0 | < 0 | 20.3
6 | CCOC(=O)N1CCN(c2ccc(Cl)cc2)CC1 | 90.5 | 83.4 | -3.4 | 17.5 | < 0 | 6.16 | 24.1 | < 0 | < 0 | < 0 | 8.21 | 
7 | C[C@@H](c1nc(-c2ccc(C#N)cc2)cs1)[C@](O)(Cn1cncn1)c1ccc(F)cc1F | 92.5 | 99.8 | 3.07 | 12.4 | 15 | -2.05 | 34.3 | 2.16 | < 0 | < 0 | < 0 | 
8 | CCc1cc(CCCOc2c(C)cc(-c3noc(C(F)(F)F)n3)cc2C)on1 | 92.1 | 110 | -0.702 | < 0 | < 0 | 40.1 | 94.3 | 7.22 | 9.64 | 8.61 | 13.1 | 
9 | Nc1cnn(C2OC(CO)C(O)C2O)c(=O)n1 (stereo not given) | 109 | 110 | 9.61 | < 0 | 12.5 | 61.7 | 38.4 | 3.6 | < 0 | 4.96 | 6.45 | 
10 | Cc1[nH]c2ccccc2c1CC(=O)N[C@@H](Cc1ccccc1)C(=O)N(C)c1ccccc1 | 80.4 | 56 | 4.27 | 25.2 | 23.6 | -9.75 | 76.5 | 6.25 | < 0 | 1.82 | 1.07 | 
11 | CC(Cc1ccccc1)C(=O)Nc1ccc(Cl)cc1C(=O)O (stereo not given) | 102 | 99.8 | 5.78 | < 0 | < 0 | 35.5 | 76.5 | < 0 | < 0 | 13.7 | 11.5 | 
12 | CCC(C)NCC(O)Cn1c2ccc(Cl)cc2c2cc(Cl)ccc21 (stereo not given) | 112 | 1.87 | 1.41 | 33.3 | 87.6 | 68.7 | 81.8 | 6.9 | 68.2 | < 0 | 91 | 
